Results: ChEMBL document CHEMBL1157539, “Thousands of chemical starting points for antimalarial lead identification” (Nature, 2010)

Test system: Plasmodium falciparum
Assay: GSK_TCMDC: Inhibition of Plasmodium falciparum 3D7 in whole red blood cells, using parasite LDH activity as an index of growth. Test compounds present at 2uM
Format: functional

SMILES	Inhibition
Cc1cccc2nc(-c3cccc(-c4ccc(NC(=O)C(C)CN(C)C)cc4)c3)[nH]c12 (centres undefined)	100%
CC(C)(C)c1ccc(/C=C/C(=O)NCCCCCN2CCC(c3c[nH]c4ccccc34)CC2)cc1	91%
Cc1ccc(S(=O)(=O)N(CCCN2CCN(C)CC2)Cc2csc(-c3ccc(CNCc4ccccc4)cc3)n2)cc1.O=C(O)C(F)(F)F	97%
COc1ccc(Nc2ccnc3cc4ccccc4cc23)cc1.Cl	100%
COc1cc2nc(N3CCC(C(N)=O)CC3)nc(NCc3ccccc3)c2cc1OC	100%
Cc1nc2nc(N)nc(N)c2c(C)c1Cc1ccc(Cl)cc1.Cl	94%
CSc1nccc(-c2ccc3ccnc(N)c3c2)n1	100%
Oc1ccc(CCNc2nc(N/N=C/c3ccc(Cl)cc3)nc(N3CCNCC3)n2)cc1	100%
c1ccn2c(-c3ncnc(NCc4ccc5c(c4)CCO5)n3)cnc2c1	86%
CCCCNC(=O)[C@H](CC1CCCCC1)NC(=O)c1ccc(O)c(-c2ccc(Cl)c(Cl)c2)c1	98%
COc1ccc2ncc(F)c([C@H](O)CN3CCC(NCc4ccc5c(c4)NC(=O)CS5)CC3)c2c1.Cl	100%
CN(C)CC1CCCN1Cc1ccccc1-c1cnn(C)c(=O)c1Oc1ccccc1F.O=C(O)C(F)(F)F (centres undefined)	95%
Cc1cc(OCCCN2CCC(NS(=O)(=O)c3ccc(Cl)c(Cl)c3)C2)c2ccccc2n1 (centres undefined)	87%
COc1cccc(Nc2c(C(N)=O)cnc3ccc(-c4ccccc4)cc23)c1	98%
